Inconclusive results are not listed. Activity calls are given as the source filed them.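 How the source made its calls, unless noted: active means viability increase at or above a cutoff of the median across tested compounds plus 3 SD (cut at about 8.5% in these data, passing the limit was not always enough); inconclusive means some gains above the cutoff, reason not given; inactive means the rest.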
What was measured:
[1] = reducers of endogenous Her2 protein level, primary screen, SKBR3 breast tumor cells, AlphaScreen, ATP viability (AID 461;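 active means Her2 level under about 52% in both replicate screens, with viability over 70% of control, limit read from the data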;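 on Her2 level: lower value means less Her2 protein in the cells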;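 on viability: percent of carrier control wells set as 100% viability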); conditions: 18-24 h, measured here: SKBR3 viability, ATP luminescence, at 10 µM
[2] = biological target: Receptor tyrosine-protein kinase erbB-2 (Homo sapiens) (UniProt P04626); assay: as above; conditions: 18-24 h, at 10 µM, stronger effect = lower value
[3] = SK-BR-3 cell growth inhibitors, pilot screen, 24 h, human (AID 572;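 active means viability at or below 10% of carrier control in both of two separate runs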;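 further: compound exposure lasted between 18 and 24 h rather than exactly 24 h; 100% = carrier-treated control wells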); conditions: SK-BR-3 viability, CellTiter-Glo luminescence, at 10 µM, stronger effect = lower value
[4] = HUVEC growth inhibition – cell-based, human, primary screen (AID 575;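 active means viability at or below 30% in both replicate assays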;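 further: 100% = median of untreated cell wells with 0.1% DMSO on each plate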); conditions: HUVEC proliferation, CellTiter-Glo luminescence, 72 h; at 10 µM; stronger effect = lower value
[5] = growth inhibitors of H69AR lung tumor, primary screen, human, duplicate replicates (AID 580;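 active means viability at or under a set limit in both replicates, limit being median viability minus 3 SD, cut at about 48% in these data, passing the limit was not always enough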;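 further: 100% = mean luminescence of untreated wells and 0% = no signal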); conditions: H69AR lung tumor cells viability, ATP luminescence, 72 h; at 10 µM; stronger effect = lower value
[6] = reversal of MRP1-mediated doxorubicin resistance, pilot screen, H69AR cells, doxorubicin co-treatment (AID 601;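 active means viability loss from added drug above about 55%, and viability with drug at most 40%, in both replicates, limit read from the data, passing the limit was not always enough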); conditions: CellTiter-Glo, 72 h, at 10 µM; for differential viability (reversal): stronger effect = higher value
[7] = 384-well plate pilot, post-Golgi transport modulator project, inhibition of yeast transport mutant growth (AID 636; in the data active means inhibition above about 31%); conditions: absorbance 615 nm, about 18 h, stronger effect = higher value
[8] = growth suppression of yeast trafficking mutant, preliminary HTS, modulators of trafficking downstream of Golgi apparatus project, 1536-format plate, OD 615 nm (AID 637; in the data active means inhibition above about 30%); conditions: yeast transport mutant growth, absorbance 615 nm, 18 h; stronger effect = higher value
[9] = OD615 S. cerevisiae growth inhibition, permissive medium, pilot counter-assay, permissive growth control for S. cerevisiae lifespan shortening project (AID 705;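 active means growth inhibition above 25% in both replicates, a cutoff set 3 SD above the mean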); conditions: OD615, 24 h, at 10 µM, stronger effect = higher value
[10] = Restrictive medium S. cerevisiae growth inhibition, OD615, pilot screen of yeast lifespan reduction project, restrictive growth control (AID 706;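 active means growth inhibition above a set limit, 3 SD over mean compound inhibition, in both replicates, cut at about 43% in these data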;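 further: modified DeaD lifespan yeast strain shifted to restrictive glucose medium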); conditions: OD615, 48 h, at 10 µM, stronger effect = higher value
[11] = viability gain of MRP-1-high H69AR cells under doxorubicin, pilot screen, MRP-1 activator project, CellTiter-Glo, duplicate (AID 807); conditions: H69AR viability with doxorubicin, CellTiter-Glo luminescence; at 10 µM; stronger effect = higher value;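 further: compound pretreatment 18-22 h then 72 h combined with doxorubicin; 0% = doxorubicin alone and 100% = vehicle without doxorubicin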
[12] = growth suppression of beta-catenin knockout HCT116, pilot screen, human colon tumor cells (AID 823;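 active means cell viability at or below a set limit in both duplicate runs, the limit being the all-compound median minus 4 SD, cut at about 23% in these data, passing the limit was not always enough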;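 further: 0% = wells killed by 20 µM Hyamine and 100% = untreated DMSO cell wells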); conditions: CellTiter-Glo, 60 h, at 10 µM, stronger effect = lower value
[13] = growth suppression of PTEN-deleted HCT116, pilot screen, cell-based, HCT116 clonal line, CellTiter-Glo (AID 824;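 active means viability at or below 27.92% in each of two runs, the all-compound median minus 4 SD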;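 further: 0% = 20 µM Hyamine control and 100% = vehicle cell control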); conditions: 60 h, at 10 µM, stronger effect = lower value
[14] = inhibitors of the yeast RAM network, pilot screen, dse1pr::URA3 reporter, 5-FOA selection (AID 869;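 active means inhibition over a set limit, the all-compound mean plus 3 SD, in both replicate runs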;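 further: 0% = DMSO wells with no growth and 100% = 10 µM 1-NA-PP1 with full growth; RAM network block rescues cells from 5-FOA so hits raise OD615 growth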); conditions: S. cerevisiae dse1pr::URA3 5-FOA growth, OD615, 2 d; at 10 µM; stronger effect = higher value; strain carries analog-sensitive mutant Cbk1 kinase
[15] = RAM signaling pathway blockade in yeast – S. cerevisiae, Pdr1DBD-CYC8 efflux-inhibited sensitized strain, primary screen (AID 1298;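 active means RAM network inhibition above 8.4% in each of two replicates, 3 SD over the compound average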;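 further: 0% = DMSO untreated cells without growth and 100% = 10 µM 1-NA-PP1 full growth; higher means more yeast growth rescued from 5-FOA killing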); conditions: S. cerevisiae cbk1-as DSE1-URA3 strain, 5-FOA growth OD615, 2 d; at 50 µM; stronger effect = higher value
[16] = H69AR cells + 2 uM doxorubicin, measured here: viability with 2 uM doxorubicin, stronger effect = lower value
[17] = H69AR cells, compound alone cytotoxicity

Sequence of Receptor tyrosine-protein kinase erbB-2 (Homo sapiens) (P04626 whole entry, looked up): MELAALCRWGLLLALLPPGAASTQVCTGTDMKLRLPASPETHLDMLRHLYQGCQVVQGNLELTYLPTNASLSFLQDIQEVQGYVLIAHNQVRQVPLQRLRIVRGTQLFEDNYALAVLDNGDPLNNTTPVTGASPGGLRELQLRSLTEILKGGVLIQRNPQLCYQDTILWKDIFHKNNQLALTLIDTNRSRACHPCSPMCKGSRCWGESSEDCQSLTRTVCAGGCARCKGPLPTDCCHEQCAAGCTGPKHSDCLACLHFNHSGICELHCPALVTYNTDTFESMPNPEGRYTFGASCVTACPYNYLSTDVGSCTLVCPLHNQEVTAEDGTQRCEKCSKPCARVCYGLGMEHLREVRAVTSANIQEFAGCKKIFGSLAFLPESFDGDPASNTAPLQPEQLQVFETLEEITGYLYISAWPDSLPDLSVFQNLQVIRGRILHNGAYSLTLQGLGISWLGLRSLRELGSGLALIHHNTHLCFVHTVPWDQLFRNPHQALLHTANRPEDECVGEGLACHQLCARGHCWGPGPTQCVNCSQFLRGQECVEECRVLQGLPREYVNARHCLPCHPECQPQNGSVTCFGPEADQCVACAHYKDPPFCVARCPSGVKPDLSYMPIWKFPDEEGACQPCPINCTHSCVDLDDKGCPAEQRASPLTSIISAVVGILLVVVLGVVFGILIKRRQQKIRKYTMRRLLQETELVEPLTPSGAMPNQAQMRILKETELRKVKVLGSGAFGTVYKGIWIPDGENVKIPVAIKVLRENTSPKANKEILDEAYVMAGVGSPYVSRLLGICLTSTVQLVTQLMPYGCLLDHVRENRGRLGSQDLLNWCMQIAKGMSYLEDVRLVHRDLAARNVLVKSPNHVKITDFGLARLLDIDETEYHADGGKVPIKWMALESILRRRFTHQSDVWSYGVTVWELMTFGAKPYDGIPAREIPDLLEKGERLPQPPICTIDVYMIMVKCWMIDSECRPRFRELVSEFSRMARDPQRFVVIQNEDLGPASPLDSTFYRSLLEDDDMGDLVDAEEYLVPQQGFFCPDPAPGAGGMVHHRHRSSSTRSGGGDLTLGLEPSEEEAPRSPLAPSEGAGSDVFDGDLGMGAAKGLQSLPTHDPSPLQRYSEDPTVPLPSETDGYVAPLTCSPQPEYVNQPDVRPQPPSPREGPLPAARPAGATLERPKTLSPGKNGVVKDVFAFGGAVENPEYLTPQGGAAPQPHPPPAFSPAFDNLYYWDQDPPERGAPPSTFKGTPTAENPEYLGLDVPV

COCCCN1C(=O)C(=O)/C(=C(/O)c2ccc(OCC(C)C)cc2C)C1c1cccnc1 (centres undefined)
109%: viability [1]
98.1%: viability [6, 17]
inactive: Her2 level [2] 110% | viability [3] 109% | viability [4] 104% | viability [5] 98.1% | differential viability (reversal) ([6]; H69AR cells + 2 uM doxorubicin) 1.47% | inhibition [7] -2.21% | inhibition [8] -2.67% | growth inhibition [9] -1.21% | growth inhibition [10] 15.7% | viability increase [11] 0.13% | viability [12] 106% | viability [13] 95.6% | inhibition [14] 0.48% | RAM network inhibition [15] 2.11%
96.6%: viability [6, 16]

CCN(C1CCCCC1)S(=O)(=O)c1ccc(S(=O)(=O)N2CCN(CCC#N)CC2)cc1
98.3%: viability [6, 16]
105%: viability [1]
87.8%: viability [6, 17]
inactive: Her2 level [2] 114% | viability [3] 105% | viability [4] 75.8% | viability [5] 87.8% | differential viability (reversal) ([6]; H69AR cells + 2 uM doxorubicin) -10.4% | inhibition [7] -1.28% | inhibition [8] -3.5% | growth inhibition [9] 4.85% | growth inhibition [10] 3.67% | viability increase [11] -3.47% | viability [12] 86.6% | viability [13] 85.9% | inhibition [14] 0.645% | RAM network inhibition [15] -1.33%

CC1NC2(C(=O)N(Cc3ccccc3)c3ccccc32)C2C(=O)N(c3ccccc3)C(=O)C12 (centres undefined)
inactive: Her2 level [2] 100% | viability [3] 120% | viability [4] 95.5% | viability [5] 93.5% | differential viability (reversal) ([6]; H69AR cells + 2 uM doxorubicin) 0.575% | inhibition [7] -4.13% | inhibition [8] 1% | growth inhibition [9] -5.06% | growth inhibition [10] -14.4% | viability increase [11] 1.77% | viability [12] 97.1% | viability [13] 104% | inhibition [14] 0.29% | RAM network inhibition [15] 3.53%
93.5%: viability [6, 17]
120%: viability [1]
92.9%: viability [6, 16]

Cc1ccc(C)c2[nH]c(=O)c(CCNC(=O)CC(C)(C)C)cc12
88%: viability [1]
69.7%: viability [6, 16]
90.9%: viability [6, 17]
inactive: Her2 level [2] 105% | viability [3] 88% | viability [4] 103% | viability [5] 90.9% | differential viability (reversal) ([6]; H69AR cells + 2 uM doxorubicin) 21.2% | inhibition [7] -4.27% | inhibition [8] -4.5% | growth inhibition [9] -4.09% | growth inhibition [10] -11.6% | viability increase [11] 1.59% | viability [12] 104% | viability [13] 92.6% | inhibition [14] 1.04% | RAM network inhibition [15] 4.85%

COc1ccc(C2CC(c3ccc(OC)cc3)n3nc(N)nc3N2)cc1 (centres undefined)
85.1%: viability [6, 16]
97.5%: viability [1]
82.2%: viability [6, 17]
inactive: Her2 level [2] 98% | viability [3] 97.5% | viability [4] 88% | viability [5] 82.2% | differential viability (reversal) ([6]; H69AR cells + 2 uM doxorubicin) -2.91% | inhibition [7] 0.77% | inhibition [8] 0.17% | growth inhibition [9] 7.76% | growth inhibition [10] 16.3% | viability increase [11] 0.09% | viability [12] 105% | viability [13] 98.1% | inhibition [14] 1.62% | RAM network inhibition [15] 3.07%

COCCNC(=O)CN1C(=O)CSc2ncccc21
83.5%: viability [1]
86.4%: viability [6, 17]
95.1%: viability [6, 16]
inactive: Her2 level [2] 88% | viability [3] 83.5% | viability [4] 97.8% | viability [5] 86.4% | differential viability (reversal) ([6]; H69AR cells + 2 uM doxorubicin) -8.7% | inhibition [7] -4.67% | inhibition [8] -0.33% | growth inhibition [9] 2.19% | growth inhibition [10] -5.72% | viability increase [11] -0.21% | viability [12] 102% | viability [13] 92% | inhibition [14] 1.92% | RAM network inhibition [15] 0.97%

CCCc1cc(C(=O)Nc2ccc(C(C)=O)cc2)no1
93.9%: viability [6, 16]
80.5%: viability [1]
99.5%: viability [6, 17]
inactive: Her2 level [2] 91% | viability [3] 80.5% | viability [4] 77.7% | viability [5] 99.5% | differential viability (reversal) ([6]; H69AR cells + 2 uM doxorubicin) 5.59% | inhibition [7] 1.92% | inhibition [8] -1% | growth inhibition [9] -0.51% | growth inhibition [10] -1.09% | viability increase [11] -0.27% | viability [12] 98.5% | viability [13] 104% | inhibition [14] 2.74% | RAM network inhibition [15] 6.52%

O=C(Nc1ccc(N2C(=O)C3C4C=CC(C4)C3C2=O)cc1)Nc1nncs1 (centres undefined)
87.8%: viability [6, 17]
85.6%: viability [6, 16]
inactive: Her2 level [2] 108% | viability [3] 92% | viability [4] 96.2% | viability [5] 87.8% | differential viability (reversal) ([6]; H69AR cells + 2 uM doxorubicin) 2.15% | inhibition [7] -3.47% | inhibition [8] 0.83% | growth inhibition [9] -7.11% | growth inhibition [10] 6.49% | viability increase [11] -1.28% | viability [12] 97.6% | viability [13] 95.3% | inhibition [14] 0.53% | RAM network inhibition [15] 3.5%
92%: viability [1]

CC1CCN(Cc2nc3c(c(=O)n(C)c(=O)n3C)n2Cc2cccc3ccccc23)CC1
89.2%: viability [6, 16]
84.9%: viability [6, 17]
inactive: Her2 level [2] 86.5% | viability [3] 84% | viability [4] 98% | viability [5] 84.9% | differential viability (reversal) ([6]; H69AR cells + 2 uM doxorubicin) -4.26% | inhibition [7] -4% | inhibition [8] 3.67% | growth inhibition [9] -0.525% | growth inhibition [10] 0.35% | viability increase [11] -1.93% | viability [12] 87% | viability [13] 88.2% | inhibition [14] 0.115% | RAM network inhibition [15] 7.49%
84%: viability [1]

C=CCSc1nnc(-c2cccnc2)o1
inactive: Her2 level [2] 99.5% | viability [3] 95% | viability [4] 103% | viability [5] 96.9% | differential viability (reversal) ([6]; H69AR cells + 2 uM doxorubicin) 9.17% | inhibition [7] -5.6% | inhibition [8] 9% | growth inhibition [9] -1.77% | growth inhibition [10] 7.71% | viability increase [11] -1.02% | viability [12] 101% | viability [13] 101% | inhibition [14] 0.94% | RAM network inhibition [15] 0.16%
96.9%: viability [6, 17]
95%: viability [1]
87.8%: viability [6, 16]

COCCCNC(=O)Cn1cc2c(n1)CCC(C)C2 (centres undefined)
112%: viability [1]
inactive: Her2 level [2] 100% | viability [3] 112% | viability [4] 90.5% | viability [5] 90.1% | differential viability (reversal) ([6]; H69AR cells + 2 uM doxorubicin) -1.69% | inhibition [7] 0% | inhibition [8] 0.17% | growth inhibition [9] -1.62% | growth inhibition [10] 5.27% | viability increase [11] 0.05% | viability [12] 104% | viability [13] 102% | inhibition [14] 1.82% | RAM network inhibition [15] -0.72%
91.8%: viability [6, 16]
90.1%: viability [6, 17]

O=C(OCn1nnc2ccccc2c1=O)c1cc2ccccc2o1
inactive: Her2 level [2] 106% | viability [3] 88% | viability [4] 94.6% | viability [5] 91.7% | differential viability (reversal) ([6]; H69AR cells + 2 uM doxorubicin) -23.7% | inhibition [7] -5.47% | inhibition [8] -8.5% | growth inhibition [9] 3.37% | growth inhibition [10] -2.58% | viability increase [11] 1.18% | viability [12] 99.5% | viability [13] 104% | inhibition [14] 3.96% | RAM network inhibition [15] 7.11%
91.7%: viability [6, 17]
115%: viability [6, 16]
88%: viability [1]
